Source: PubChem BioAssay (National Center for Advancing Translational Sciences (NCATS))
NS1 inh: influenza NS1 inhibition. Potency, µM (top dose mostly 46.1 µM), for the others: at the highest dose activity, positive = more growth. actives 0.4% (n = 270,000); further: potency means the concentration at half of the fitted maximal effect; actives are rising curves; nearly all actives have a fitted effect of over 50% in size
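A cell-based growth assay was used: compounds that relieve NS1-induced slow growth of budding yeast raise OD600. Assay medium was yeast nitrogen base with ammonium sulphate and -URA supplement, pH 6.0, with 2% galactose.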
Shiga toxin inh: inhibitors of Shiga toxin in Vero cells. actives 9.2% (n = 290,000). AID 2315. inhibition, % at 38.7 µM. Vero cells, Shiga toxin protein synthesis inhibition reporter; in the data active means inhibition mostly above about 28%, no sharp cut-off; inactive means mostly below about 43%; further: 0% is about no effect
Pf growth 48h: P. falciparum growth inhibition at 48 hours (one generation) | Potency, µM (highest dose often 28.7 µM), inactives show at the top dose activity change, negative = inhibition, hits mostly inhibitors | P. falciparum luciferase growth in erythrocytes, 48 h | actives 5.9% (n = 310,000); active means well fitted inhibition curve with a large enough effect; inconclusive means small, poorly fitted or top-dose-only effect, or another doubt; inactive means no such curve, though single readings can be large or run the other way; further: potency means the concentration at half of the fitted maximal effect; on the % scale 0 is the no-effect control and ±100 the full control effect
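Firefly luciferase activity from engineered P. falciparum reports growth; inhibitors lower the luminescent signal. Cultures contained 2% hematocrit erythrocytes at 0.1% final parasitemia.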
CHX counter: counter-screen hit for Shiga toxin inhibitors, cycloheximide; max response, %; actives 12% (n = 300,000); cell reporter, cycloheximide protein synthesis inhibition counterscreen; in the data active means max response mostly above about 13%, no sharp cut-off; inactive means mostly below about 14%; further: read at 38.3 µM for the half of the compounds with a filed dose; 0% is about no effect
Pf growth 96h: P. falciparum growth inhibition at 96 hours | actives 6.9% (n = 320,000) | Potency, µM (doses to about 28.7 µM), for the others: top-dose activity change, negative = inhibition, most hits filed as inhibitors | P. falciparum luciferase reporter growth, 96 h; active means well fitted inhibition curve with a large enough effect; inconclusive means small, poorly fitted or top-dose-only effect, or another doubt; inactive means no such curve, though single readings can be large or run the other way; further: potency means the concentration at half of the fitted maximal effect; on the % scale 0 is the no-effect control and ±100 the full control effect
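Two-generation exposure (96 h) targets delayed-death phenotype. Reporter parasites carrying integrated firefly luciferase, in red cells at 2% hematocrit and 0.05% parasitemia final, kept at 37 C, 5% CO2; luminescence loss indicates inhibition.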
SARS PLP yeast: SARS-CoV PLP inhibition in yeast; S. cerevisiae expressing SARS-CoV PLpro, growth rescue; Potency, µM (series often up to 32.9 µM), without a hit: at the top dose activity, positive = growth rescue, most hits filed as activators; actives 0.19% (n = 330,000); AID 485353; further: potency means the concentration at half of the fitted maximal effect; 0% is about no effect; nearly all actives have a fitted effect of over 55% in size
Starred values were filed as active, the others as inactive; [ ] = remark or other dose. Shown are actives, neighbours in structure and some others; about 21% of the full set was active somewhere. Unless noted, the call rests on the fitted dose curve.

COc1ccc(-n2c(SCC3OCCO3)nc3c(sc(=S)n3-c3ccccc3)c2=O)cc1OC was read as Shiga toxin inh -1.5, Pf growth 48h -18.8%, CHX counter 9.6, Pf growth 96h -56.5% and SARS PLP yeast -1.1%.
O=c1[nH]c(=S)[nH]c(O)c1N=Nc1ccc2c(c1)OCCO2 was read as NS1 inh 4.2%, Shiga toxin inh 27.4*, Pf growth 48h 26.9%, CHX counter 23.4*, Pf growth 96h 32.1% and SARS PLP yeast 0.8%.
`O=C(Nc1ccccc1)Nc1ccc(C(=O)N2CCOCC2)cc1` gave NS1 inh -2.8%, Shiga toxin inh 62.2*, Pf growth 48h 254.2%, CHX counter 46.2*, Pf growth 96h 12.4% and SARS PLP yeast -20.5%.
For CCOC(=O)c1ccccc1NC(=O)C1CC(=O)N(C2CCCCC2)C1 (stereo not drawn) the results were NS1 inh 6.8%, Shiga toxin inh 78.1*, Pf growth 48h 17.2%, CHX counter 57.6*, Pf growth 96h inconclusive and SARS PLP yeast 0.8%.
`CCOC(=O)c1c(O)c2ccccc2oc1=O` gave NS1 inh 4.1%, Shiga toxin inh -10.8, Pf growth 48h 4.6%, CHX counter -2.9, Pf growth 96h 10.7% and SARS PLP yeast -0.5%.
CCOC(=O)c1cccc(NC(=O)C2(S(=O)(=O)c3ccc(C)cc3)CC2)c1 was read as NS1 inh -3.5%, Shiga toxin inh -6.4, Pf growth 48h -11.2%, CHX counter 1.6, Pf growth 96h -27.2% and SARS PLP yeast 7.2%.
`O=C(O)C1CCCCC1C(=O)Nc1ccc2c(c1)OCO2` (stereo not drawn) gave NS1 inh 8.4%, Shiga toxin inh -9.2, Pf growth 48h 20.6%, CHX counter -0.8, Pf growth 96h 38.8% and SARS PLP yeast -0.2%.
Screening CCOc1ccc(S(=O)(=O)N2CCCCC2)cc1NC(=O)Cc1cccc(C(F)(F)F)c1 returned Pf growth 48h inconclusive, Pf growth 96h 9.28µM* and SARS PLP yeast 0.7%.
COc1cccc(NC(=O)CCC(=O)Nc2cccc(OC)c2)c1 was read as NS1 inh 16.7%, Shiga toxin inh 18.6, Pf growth 48h 13.0%, CHX counter -1.8, Pf growth 96h 4.8% and SARS PLP yeast 14.0%.
`CN(CCc1cnn(C)c1)Cc1cn[nH]c1-c1ccc(-c2ccccc2)cc1` gave NS1 inh -2.7%, Shiga toxin inh 42.6*, Pf growth 48h -25.4%, CHX counter 17.3*, Pf growth 96h inconclusive and SARS PLP yeast -1.6%.
COc1ccc(C2C(C(C)=O)=C(C)N=c3s/c(=C/c4ccc5c(c4)OCO5)c(=O)n32)cc1 (stereo not drawn) was read as NS1 inh -7.4%, Shiga toxin inh 21.7, Pf growth 48h 13.1µM*, CHX counter 2.9, Pf growth 96h inconclusive and SARS PLP yeast -7.0%.
Cc1cc(N2C(=O)C(O)=C(C(=O)c3cc4ccccc4o3)C2c2ccc(Br)cc2)no1 (stereo not drawn) was read as NS1 inh 8.0%, Shiga toxin inh 22.8, Pf growth 48h inconclusive, CHX counter 42.2*, Pf growth 96h inconclusive and SARS PLP yeast 1.7%.
`Cc1ccc(N=CC2=C(O)CC(c3ccco3)CC2=O)cc1` (stereo not drawn) gave NS1 inh -18.5%, Shiga toxin inh 40.5, Pf growth 48h 0.1%, CHX counter 21.1*, Pf growth 96h 0.0% and SARS PLP yeast -12.0%.
Screening Cc1cccc(NC(=O)CN(CC2CCCO2)C(=O)c2ccc(S(C)(=O)=O)cc2)c1C (stereo not drawn) returned Pf growth 48h 55.6%, Pf growth 96h 86.1% and SARS PLP yeast 1.5%.
Screening CC1(C(=O)Nc2nnc(C(C)(C)C)s2)Cc2ccccc2C(=O)O1 (stereo not drawn) returned NS1 inh 24.2%, Shiga toxin inh 3.2, Pf growth 48h -10.2%, CHX counter -0.6, Pf growth 96h inconclusive and SARS PLP yeast 5.8%.
COc1ccc(-c2nnc(-c3ccc(Br)o3)o2)cc1OC was read as NS1 inh -45.9%, Shiga toxin inh 35.1, Pf growth 48h 21.4%, CHX counter 10.8*, Pf growth 96h inconclusive and SARS PLP yeast -12.4%.
Screening CCC(C)NC(=O)c1cc2c(=O)n3cccc(C)c3nc2s1 (stereo not drawn) returned NS1 inh 6.5%, Shiga toxin inh 15.5, Pf growth 48h -23.5%, CHX counter 16.6, Pf growth 96h -1.7% and SARS PLP yeast 0.7%.
For CN(C(=O)C1CCOC1)c1nnc(-c2cnccn2)s1 (stereo not drawn) the results were NS1 inh -9.8%, Shiga toxin inh 18.6, CHX counter 16.3*, Pf growth 96h inconclusive and SARS PLP yeast -2.1%.
Cc1ccc(S(=O)(=O)N2CCN(Cc3cc(=O)n4ccccc4n3)CC2)c(C)c1 was read as Pf growth 48h inconclusive, Pf growth 96h inconclusive and SARS PLP yeast -2.2%.
Screening CCn1cc(C(=O)O)c(=O)c2cc(F)c(N3CCN(C(=S)NC(=O)c4ccccc4Cl)CC3)cc21 returned NS1 inh 5.0%, Shiga toxin inh 5.9, Pf growth 48h 5.22µM*, CHX counter -3.1, Pf growth 96h inconclusive and SARS PLP yeast 1.5%.
CCc1ccc2c(c1)C1(C(=O)N2)N2CCCC2C(C(=O)c2ccc3ccccc3c2)C12C(=O)Nc1ccccc12 (stereo not drawn) was read as NS1 inh -0.8%, Shiga toxin inh 64.9*, Pf growth 48h inconclusive, CHX counter 45.9*, Pf growth 96h 2.33µM* and SARS PLP yeast -15.2%.
COc1cc(/C=N/NC(=O)COc2ccc(-n3cnnn3)cc2)ccc1OCC(N)=O was read as NS1 inh -0.6%, Shiga toxin inh -9.7, Pf growth 48h -4.4%, CHX counter 1.1, Pf growth 96h 6.6% and SARS PLP yeast 0.0%.
For COc1ccc(NC(=O)C(NCC(C)C)c2ccccc2)cc1Cl (stereo not drawn) the results were NS1 inh -2.6%, Shiga toxin inh -7.0, Pf growth 48h -22.3%, CHX counter -2.9, Pf growth 96h inconclusive and SARS PLP yeast -0.1%.
Screening O=C(Nc1nccs1)c1ccc(Cl)nc1 returned NS1 inh -0.5%, Shiga toxin inh 23.1, Pf growth 48h 55.8%, CHX counter 26.0, Pf growth 96h 46.5% and SARS PLP yeast -3.8%.
CCn1ccnc1CN(C)C(=O)c1cc(COc2ccc(OC)c3ccccc23)on1 was read as NS1 inh -40.0%, Shiga toxin inh 11.9, Pf growth 48h inconclusive, CHX counter 8.3*, Pf growth 96h -23.7% and SARS PLP yeast -1.1%.
For O=C(Nc1cccnc1)c1ccc(-c2cc(Cl)ccc2Cl)o1 the results were NS1 inh -5.4%, Shiga toxin inh 48.5, Pf growth 48h inconclusive, CHX counter 21.7*, Pf growth 96h 12.1% and SARS PLP yeast -3.4%.
Screening CS(=O)(=O)c1ccc(C(=O)OCc2nnc(-c3ccccc3)o2)cc1[N+](=O)[O-] returned NS1 inh -35.9%, Shiga toxin inh 21.0, Pf growth 48h 0.0%, CHX counter 24.6*, Pf growth 96h 1.8% and SARS PLP yeast -5.3%.
CC(=O)Nc1ccc2c(c1)n(C)c(=O)n2C was read as NS1 inh 9.0%, Shiga toxin inh 10.5, Pf growth 48h 9.1%, CHX counter 0.7 and SARS PLP yeast inconclusive.
C/C(=N\OCC(=O)OCC(=O)NC(=O)c1ccc(OC(F)F)cc1)c1ccc2c(c1)OCO2 was read as Pf growth 48h 14.5%, Pf growth 96h 0.0% and SARS PLP yeast 2.3%.
For CC(C)(C)SCCNC(=O)c1ccc(Cl)c([N+](=O)[O-])c1 the results were NS1 inh -24.6%, Shiga toxin inh 97.9*, Pf growth 48h 6.5%, CHX counter 27.1*, Pf growth 96h 19.0% and SARS PLP yeast -45.5%.
For COc1ccc(N(CC(=O)NCc2ccc(C)cc2)S(=O)(=O)c2ccccc2[N+](=O)[O-])c(OC)c1 the results were NS1 inh 12.0%, Shiga toxin inh -1.7, Pf growth 48h inconclusive, CHX counter 0.4, Pf growth 96h 0.0% and SARS PLP yeast 0.4%.
